The list is not random: actives were taken first. Their share in the collection is about 5.5%.
a7 integrin act – qHTS for Activators of Integrin-Mediated Alleviation for Muscular Dystrophy | alpha7betagal myoblasts, beta-gal FDG fluorescence, 48 h | Potency, µM (series often up to 38.3 µM), without a hit: at the highest dose activation, actives largely listed as activators | 350,000 tested, 0.064% active | AID 624291, 2012;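 further: 100% = response of the positive control SU9516; nearly all actives have a fitted effect of over 60% in size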
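Alpha7betagal+/- myoblasts (passage 13) were plated 16-24 hr, then exposed to compounds (1:260 dilution of DMSO stock) for 48 hours at 37C. After MPER lysis, β-galactosidase reporter activity was read as FDG fluorescence (ex 480/em 540) after 30 minutes.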
Chronic BCR inh – qHTS Assay to Find Inhibitors of Chronic Active B-Cell Receptor Signaling. Potency, µM (doses to about 46.1 µM), inactives show at the top dose activity change, negative = inhibition, most hits filed as inhibitors. 340,000 tested, 0.05% active. ABC-DLBCL IkBa-CBG/CBR reporter, luminescence ratio, 4 h; active means well fitted inhibition curve with a large enough effect in the signal ratio, with a control signal flat, not every such curve was filed as active; inconclusive means small, poorly fitted or top-dose-only effect, or effect the other way, or a change in a side signal; the % refers to the signal ratio;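 further: plate controls were basal doxycycline-induced cells for no effect and cells given 10 µM MG132 for full effect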
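TMD8 ABC-DLBCL cells carrying doxycycline-inducible green luciferase fused to IkappaBalpha plus unfused red luciferase were exposed to compounds (up to 46 uM) for 4 hrs at 37C. Activity came from the overlap-corrected green/red luminescence ratio.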
RORgamma inh – qHTS for inhibitors of ROR gamma transcriptional activity | Drosophila S2 Gal4-RORgamma UAS-luciferase reporter, 20 h | Potency, µM (titrated, usually from 53.6 µM), for inactives: at the highest dose activity change, negative = inhibition, actives largely listed as inhibitors | 310,000 tested, 5.4% active | AID 2551, 2010; further: on the % scale 0 is the no-effect control and ±100 the full control effect; nearly all actives have a fitted effect of over 60% in size
Target sequence (P51450 whole entry, looked up, the tested form may be a part): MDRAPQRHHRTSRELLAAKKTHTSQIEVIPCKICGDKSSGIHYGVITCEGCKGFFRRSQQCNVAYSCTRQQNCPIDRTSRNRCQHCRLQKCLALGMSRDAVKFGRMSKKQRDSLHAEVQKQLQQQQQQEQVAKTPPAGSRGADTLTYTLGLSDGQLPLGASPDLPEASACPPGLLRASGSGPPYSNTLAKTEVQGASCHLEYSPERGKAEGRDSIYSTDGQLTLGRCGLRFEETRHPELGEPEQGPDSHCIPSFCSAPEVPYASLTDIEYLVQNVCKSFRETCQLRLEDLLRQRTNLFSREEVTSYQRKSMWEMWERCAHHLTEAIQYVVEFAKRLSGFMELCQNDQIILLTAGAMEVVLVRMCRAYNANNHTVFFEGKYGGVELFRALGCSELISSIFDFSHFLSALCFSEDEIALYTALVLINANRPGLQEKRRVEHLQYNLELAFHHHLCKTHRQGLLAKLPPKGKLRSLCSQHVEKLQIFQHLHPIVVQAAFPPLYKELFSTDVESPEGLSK
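In this cell-based reporter format, copper sulfate (700 uM final) drives Gal4–ROR gamma fusion expression from a metallothionein promoter in Drosophila Schneider cells; compounds preincubated 1 hr, reporter read after 20 hr at ambient temperature.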
uPA surface inh – qHTS for Inhibitors of Cell Surface uPA Generation; cell surface uPA generation assay, qHTS; Potency, µM (doses to about 38.3 µM), for the others: at the highest dose activity change, negative = inhibition, actives largely listed as inhibitors; 330,000 tested, 0.31% active; AID 540303, 2011; active means well fitted inhibition curve with a large enough effect; inconclusive means small, poorly fitted or top-dose-only effect; inactive means no such curve, though single readings can be large or run the other way; tested in mouse RAW 264.7 cells; further: on the % scale 0 is the no-effect control and ±100 the full control effect; nearly all actives have a fitted effect of over 55% in size
Mito fusion act – qHTS Assay for Small Molecule Inhibitors of Mitochondrial Division or Activators of Mitochondrial Fusion; S. cerevisiae fusion-defective mutant growth rescue, CellTiterGlo 48 h; 320,000 tested, 0.23% active; Potency, µM (highest dose often 46.1 µM), without a hit: top-dose growth rescue (activation), actives largely listed as activators; further: % of control where 0% means no effect; nearly all actives have a fitted effect of over 45% in size
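Growth-rescue viability read-out: after 48 h at the non-permissive 37C in glycerol/ethanol YPEG, yeast mitochondrial fusion mutants are measured by CellTiterGlo luminescence; compounds (23 nl pinned per well) restoring growth score as division inhibitors or fusion activators.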
Gal4-VP16 FLuc – VP16 counterscreen qHTS for inhibitors of ROR gamma transcriptional activity. Drosophila S2 Gal4-VP16 UAS-luciferase, luminescence, 20 h. Potency, µM (highest dose often 53.6 µM), without a hit: at the top dose activity, negative = inhibition, actives largely listed as inhibitors. AID 2546, 2010. 310,000 tested, 3.5% active;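 further: Gal4-VP16 expression switched on by copper sulfate through the metallothionein promoter; on the % scale 0 is the no-effect control and ±100 the full control effect; nearly all actives have a fitted effect of over 50% in size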
* marks the source's active call; other numbers are inactive results; ? = inconclusive; . = no result given; [ ] = dose if it differs, or a comment. Unless noted, the call rests on the fitted dose curve; in most records, active means well fitted curve in the direction sought with a large enough effect; inconclusive means small, poorly fitted or top-dose-only effect, or another doubt; inactive means no such curve, though single readings can be large; an effect the other way counts as inactive or inconclusive. Potency means the concentration at half of the fitted maximal effect.

SMILES	a7 integrin act	Chronic BCR inh	RORgamma inh	uPA surface inh	Mito fusion act	Gal4-VP16 FLuc
CCc1nnc(NC(=O)CSc2nnc(-c3ccco3)n2CCOC)s1	-7%	0%	?	0%	5.6µM*	3%
Nc1nc(CN2CCN(C(c3ccccc3)c3ccccc3)CC2)nc(Nc2ccccc2)n1	-37%	-4%	3.2µM*	-2%	-4%	?
COC(=O)N/N=C/c1cn(Cc2ccc(F)cc2)c2ccccc12	8%	-12%	45%	3%	2%	3%
COC(=O)C1(C(=O)OC)CC2=C[C@H](CC2=O)Cc2ccccc2[C@@H]1C[N+](=O)[O-]	.	.	-3%	.	.	9%
CCOc1cc(CNc2ccc(N(C)C)cc2)cc(Br)c1OCC(=O)NC(C)(C)C	-58%	0%	10µM*	-4%	-3%	-12%
Cc1ccc(NC(=O)CN2CCN(S(=O)(=O)c3ccc4c(c3)OCCO4)CC2)c(C)c1	0%	.	.	.	.	.
O=C(Nc1ccc(NC(=O)C2CC2)cn1)c1ccccc1	3%	?	13µM*	-10%	0%	0.1µM*
COCCCNC(=O)Cc1c(C)c2c(cc(C)c3c(C(C)(C)C)coc32)oc1=O	-19%	?	25%	0.28µM*	?	?
Fc1ccc(Cn2cccc2C2=NC(c3ccccc3)CO2)cc1 (stereo not given)	2%	?	26%	4%	21%	-8%
O=C(OCn1ncc(Br)c(Br)c1=O)c1c(F)cccc1F	.	?	3.5µM*	.	-14%	4.5µM*
Cc1ccc(C(=O)Nc2cc3ccccc3oc2=O)cc1	7%	?	1.6µM*	-15%	-1%	?
CC(=O)CSc1nc(N)c(C#N)c(-c2cccs2)c1C#N	5%	?	28%	4%	4%	3%
O=C(N/N=C/c1ccc[nH]1)c1ccc(COc2cccc3cccnc23)cc1	-65%	-2%	13µM*	-15%	13%	14µM*
COc1ccccc1NS(=O)(=O)c1cccc(C(=O)N/N=C/c2ccccc2OCC(=O)O)c1	-18%	1%	-6%	-4%	14%	-2%
Cc1ccc(-n2cnc3cc(C(=O)NC4CCCCCC4)ccc32)cc1Cl	.	-1%	.	.	.	.
C=CCn1c(NCc2ccc(OC)cc2O)nc2ccccc21	5%	-20%	?	-13%	-4%	19%
Cc1ccc(S(=O)(=O)N2CCC(N3CCC(C)CC3)CC2)cc1	-28%	0%	-2%	-2%	4%	2%
Cc1nc(-c2ccccn2)nc(SCC(=O)N2CCOCC2)c1Cl	-13%	?	-20%	0%	2%	-4%
O=C(CN(Cc1ccc(Cl)c(Cl)c1)S(=O)(=O)c1ccccc1)N/N=C\c1ccc2c(c1)OCO2	-47%	-10%	-2%	-4%	10%	0%
CCN1CCN(C(=S)NCC2CCCO2)CC1 (stereo not given)	15%	1%	-14%	-4%	-1%	-7%
C/C(=N\Nc1nnc2c3ccccc3n(C)c2n1)c1ccc(C)o1	-16%	?	-40%	-29%	7%	5%
COc1cc([N+](=O)[O-])cc(/C=N/NC(=O)c2cc(C)nc3ccccc23)c1O	8%	5%	5.6µM*	?	-1%	13µM*
COc1ccc(NC(=S)NC(=O)/C=C/c2cccs2)cc1	-6%	?	3.5µM*	-1%	-5%	?
C=CCNC(=S)NNC(=O)CCC(O)COCCC(C)C (stereo not given)	19%	1%	-37%	0%	3%	3%
COc1ccc(Cl)cc1NC(=S)NCCc1c[nH]c2ccccc12	14%[7.66 µM]	?	5.6µM*	.	2%	7.1µM*
Cc1ccc(NC(=O)c2ccccc2)cc1C	37%	-14%	.	-28%	4%	.
CCOC(=O)CSc1nc(-c2ccccn2)ncc1OC	13%	-1%	?	0%	-6%	-6%
